Experimental data as given in the supplement of paper PMC11732987, “Enantioselective OTUD7B fragment discovery through chemoproteomics screening and high-throughput optimisation” (Communications Chemistry, 2025).

Experiments:
Assay in all cases: log2 ratio of Biotin-Ahx-Ub-VS probe labelling (fragment/DMSO); higher = less target engagement (more negative = stronger competition), active = hit call of the paper (q ≤ 0.05, log2 ratio ≤ -1)
Details in all cases: compound concentration: 200 uM; treatment time: 3 h
[1] = target: USP34 (UniProt Q70CQ2)
Chain of USP34 (Q70CQ2 whole entry, the tested form may be a part): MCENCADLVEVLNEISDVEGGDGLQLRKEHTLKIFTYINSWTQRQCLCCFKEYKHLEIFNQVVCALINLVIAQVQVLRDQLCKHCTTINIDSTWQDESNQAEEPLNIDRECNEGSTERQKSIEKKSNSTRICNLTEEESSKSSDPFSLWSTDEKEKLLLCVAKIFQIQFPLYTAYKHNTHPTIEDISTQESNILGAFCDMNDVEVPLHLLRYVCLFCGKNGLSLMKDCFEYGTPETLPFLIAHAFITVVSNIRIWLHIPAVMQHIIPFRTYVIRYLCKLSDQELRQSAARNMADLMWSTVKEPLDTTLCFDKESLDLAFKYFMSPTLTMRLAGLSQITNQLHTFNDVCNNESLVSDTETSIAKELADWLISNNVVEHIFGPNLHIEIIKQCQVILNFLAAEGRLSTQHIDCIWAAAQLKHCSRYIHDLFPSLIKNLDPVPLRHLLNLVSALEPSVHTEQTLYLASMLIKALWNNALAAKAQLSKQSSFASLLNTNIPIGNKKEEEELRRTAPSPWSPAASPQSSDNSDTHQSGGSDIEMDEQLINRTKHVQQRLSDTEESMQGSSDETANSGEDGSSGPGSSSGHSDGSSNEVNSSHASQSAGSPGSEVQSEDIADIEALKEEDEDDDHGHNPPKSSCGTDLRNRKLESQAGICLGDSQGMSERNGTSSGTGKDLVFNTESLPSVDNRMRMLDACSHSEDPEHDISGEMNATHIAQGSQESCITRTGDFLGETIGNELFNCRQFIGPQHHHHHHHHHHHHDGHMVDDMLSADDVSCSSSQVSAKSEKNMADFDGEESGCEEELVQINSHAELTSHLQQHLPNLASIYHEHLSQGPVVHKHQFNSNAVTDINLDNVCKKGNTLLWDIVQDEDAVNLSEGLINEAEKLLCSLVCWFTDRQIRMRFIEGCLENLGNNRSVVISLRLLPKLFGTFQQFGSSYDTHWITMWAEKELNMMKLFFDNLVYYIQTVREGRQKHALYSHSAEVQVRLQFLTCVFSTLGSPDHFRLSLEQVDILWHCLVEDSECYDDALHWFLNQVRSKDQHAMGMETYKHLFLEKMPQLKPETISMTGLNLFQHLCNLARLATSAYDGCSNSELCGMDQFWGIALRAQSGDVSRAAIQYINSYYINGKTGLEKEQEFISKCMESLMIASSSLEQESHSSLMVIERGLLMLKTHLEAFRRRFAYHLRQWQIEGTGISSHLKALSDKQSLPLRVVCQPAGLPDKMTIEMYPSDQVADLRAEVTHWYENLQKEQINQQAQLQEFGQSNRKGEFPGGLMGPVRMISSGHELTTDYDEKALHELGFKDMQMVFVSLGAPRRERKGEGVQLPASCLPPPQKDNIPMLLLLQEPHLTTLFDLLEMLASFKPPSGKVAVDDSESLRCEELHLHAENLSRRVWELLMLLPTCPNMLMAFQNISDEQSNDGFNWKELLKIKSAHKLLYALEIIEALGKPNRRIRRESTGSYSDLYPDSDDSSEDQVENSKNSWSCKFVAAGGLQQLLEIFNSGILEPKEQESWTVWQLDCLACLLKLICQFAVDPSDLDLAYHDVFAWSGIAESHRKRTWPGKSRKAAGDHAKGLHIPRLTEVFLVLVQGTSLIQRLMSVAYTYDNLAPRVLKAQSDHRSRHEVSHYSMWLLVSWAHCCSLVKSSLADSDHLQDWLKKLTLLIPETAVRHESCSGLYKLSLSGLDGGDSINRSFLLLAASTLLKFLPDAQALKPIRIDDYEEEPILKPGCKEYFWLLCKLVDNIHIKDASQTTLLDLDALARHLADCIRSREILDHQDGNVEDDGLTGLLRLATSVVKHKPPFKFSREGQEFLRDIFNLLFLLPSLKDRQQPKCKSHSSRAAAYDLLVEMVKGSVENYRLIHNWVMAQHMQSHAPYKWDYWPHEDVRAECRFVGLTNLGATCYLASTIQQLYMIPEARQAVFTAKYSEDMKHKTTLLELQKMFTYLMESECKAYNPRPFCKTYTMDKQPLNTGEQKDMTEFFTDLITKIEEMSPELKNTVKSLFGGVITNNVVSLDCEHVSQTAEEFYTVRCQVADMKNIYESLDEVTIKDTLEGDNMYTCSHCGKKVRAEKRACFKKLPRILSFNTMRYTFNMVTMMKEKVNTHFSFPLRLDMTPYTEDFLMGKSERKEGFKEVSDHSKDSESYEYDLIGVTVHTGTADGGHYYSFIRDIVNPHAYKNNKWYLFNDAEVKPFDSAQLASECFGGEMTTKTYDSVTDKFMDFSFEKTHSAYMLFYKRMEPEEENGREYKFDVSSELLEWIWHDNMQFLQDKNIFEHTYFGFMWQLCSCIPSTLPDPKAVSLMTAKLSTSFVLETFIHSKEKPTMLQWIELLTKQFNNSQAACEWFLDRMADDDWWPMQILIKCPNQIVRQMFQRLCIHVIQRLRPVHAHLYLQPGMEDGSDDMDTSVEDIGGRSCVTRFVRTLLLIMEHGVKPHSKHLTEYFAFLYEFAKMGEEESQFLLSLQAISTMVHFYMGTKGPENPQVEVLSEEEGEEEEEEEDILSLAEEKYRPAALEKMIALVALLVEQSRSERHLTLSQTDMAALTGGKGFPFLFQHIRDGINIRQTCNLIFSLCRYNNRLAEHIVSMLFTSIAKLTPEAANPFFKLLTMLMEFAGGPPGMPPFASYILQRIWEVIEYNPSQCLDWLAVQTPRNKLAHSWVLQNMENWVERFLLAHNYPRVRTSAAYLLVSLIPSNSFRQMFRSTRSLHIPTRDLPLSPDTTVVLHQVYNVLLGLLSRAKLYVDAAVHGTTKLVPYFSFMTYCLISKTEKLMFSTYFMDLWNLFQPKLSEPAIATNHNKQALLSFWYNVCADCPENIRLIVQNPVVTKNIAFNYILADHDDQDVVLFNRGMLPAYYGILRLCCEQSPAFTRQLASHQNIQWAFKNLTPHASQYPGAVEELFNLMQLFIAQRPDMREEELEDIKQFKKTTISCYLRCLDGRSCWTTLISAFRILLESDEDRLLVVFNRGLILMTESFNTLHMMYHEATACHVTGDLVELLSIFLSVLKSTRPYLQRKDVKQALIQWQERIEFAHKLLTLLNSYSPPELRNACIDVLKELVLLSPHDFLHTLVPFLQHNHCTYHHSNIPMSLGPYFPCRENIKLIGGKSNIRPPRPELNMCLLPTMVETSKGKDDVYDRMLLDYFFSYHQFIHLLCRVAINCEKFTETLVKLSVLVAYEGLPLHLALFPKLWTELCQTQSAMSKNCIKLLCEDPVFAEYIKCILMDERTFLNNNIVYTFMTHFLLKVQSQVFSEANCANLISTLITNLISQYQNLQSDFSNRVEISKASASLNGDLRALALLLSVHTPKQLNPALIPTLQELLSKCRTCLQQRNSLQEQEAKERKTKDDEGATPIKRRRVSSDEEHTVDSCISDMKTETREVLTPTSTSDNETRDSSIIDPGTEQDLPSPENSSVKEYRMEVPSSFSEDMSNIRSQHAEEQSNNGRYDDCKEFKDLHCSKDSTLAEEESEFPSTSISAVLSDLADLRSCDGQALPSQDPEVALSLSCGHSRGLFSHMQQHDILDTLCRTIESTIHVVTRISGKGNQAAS
How it was run: (§1)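 Fragment (200 µM) or vehicle was incubated for 3 h with triplicate HEK293T lysate samples of 495 µg, which were then treated with Biotin-Ahx-Ub-VS at 0.5 µM final for 1 h. Labelled DUBs were enriched on NeutrAvidin, digested with LysC and trypsin, and analysed by diaPASEF LC-MS/MS. Values are average log2 fragment/vehicle ratios from an unpaired t-test on global-median-normalised Spectronaut label-free quantities, using proteins with ≥2 unique peptides.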

[2] = target: T1, USP36 (UniProt Q9P275)
T1 sequence (whole entry): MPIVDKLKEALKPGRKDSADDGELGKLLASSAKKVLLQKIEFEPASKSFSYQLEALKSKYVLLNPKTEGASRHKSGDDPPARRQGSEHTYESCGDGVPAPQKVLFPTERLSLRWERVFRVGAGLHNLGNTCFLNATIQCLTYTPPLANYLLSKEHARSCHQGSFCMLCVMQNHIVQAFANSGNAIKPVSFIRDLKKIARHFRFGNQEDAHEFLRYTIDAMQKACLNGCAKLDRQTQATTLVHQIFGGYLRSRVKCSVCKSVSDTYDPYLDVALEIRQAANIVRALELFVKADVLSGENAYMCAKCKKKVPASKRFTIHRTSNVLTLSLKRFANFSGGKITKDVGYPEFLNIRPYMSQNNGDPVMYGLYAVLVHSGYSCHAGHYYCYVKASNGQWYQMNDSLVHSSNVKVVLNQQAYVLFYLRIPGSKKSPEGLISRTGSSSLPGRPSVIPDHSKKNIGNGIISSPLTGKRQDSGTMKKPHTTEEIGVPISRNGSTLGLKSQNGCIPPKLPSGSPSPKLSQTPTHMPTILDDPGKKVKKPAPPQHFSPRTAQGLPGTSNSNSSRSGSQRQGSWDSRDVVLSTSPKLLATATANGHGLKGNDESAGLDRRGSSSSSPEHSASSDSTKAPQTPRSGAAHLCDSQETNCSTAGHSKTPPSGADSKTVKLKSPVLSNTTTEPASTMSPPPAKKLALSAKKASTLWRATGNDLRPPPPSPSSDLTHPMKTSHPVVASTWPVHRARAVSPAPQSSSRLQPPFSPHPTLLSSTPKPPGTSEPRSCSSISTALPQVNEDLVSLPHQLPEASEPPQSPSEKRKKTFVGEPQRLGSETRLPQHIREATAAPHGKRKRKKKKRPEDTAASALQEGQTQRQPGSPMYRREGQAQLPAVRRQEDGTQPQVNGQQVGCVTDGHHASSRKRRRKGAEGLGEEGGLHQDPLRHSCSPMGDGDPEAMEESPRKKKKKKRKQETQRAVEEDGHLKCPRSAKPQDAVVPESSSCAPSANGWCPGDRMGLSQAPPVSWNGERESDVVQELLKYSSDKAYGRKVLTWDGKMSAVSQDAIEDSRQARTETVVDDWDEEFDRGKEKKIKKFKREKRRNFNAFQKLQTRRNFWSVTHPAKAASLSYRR
How it was run: as §1

[3] = target: T2, USP38 (UniProt Q8NB14)
T2 sequence (whole entry): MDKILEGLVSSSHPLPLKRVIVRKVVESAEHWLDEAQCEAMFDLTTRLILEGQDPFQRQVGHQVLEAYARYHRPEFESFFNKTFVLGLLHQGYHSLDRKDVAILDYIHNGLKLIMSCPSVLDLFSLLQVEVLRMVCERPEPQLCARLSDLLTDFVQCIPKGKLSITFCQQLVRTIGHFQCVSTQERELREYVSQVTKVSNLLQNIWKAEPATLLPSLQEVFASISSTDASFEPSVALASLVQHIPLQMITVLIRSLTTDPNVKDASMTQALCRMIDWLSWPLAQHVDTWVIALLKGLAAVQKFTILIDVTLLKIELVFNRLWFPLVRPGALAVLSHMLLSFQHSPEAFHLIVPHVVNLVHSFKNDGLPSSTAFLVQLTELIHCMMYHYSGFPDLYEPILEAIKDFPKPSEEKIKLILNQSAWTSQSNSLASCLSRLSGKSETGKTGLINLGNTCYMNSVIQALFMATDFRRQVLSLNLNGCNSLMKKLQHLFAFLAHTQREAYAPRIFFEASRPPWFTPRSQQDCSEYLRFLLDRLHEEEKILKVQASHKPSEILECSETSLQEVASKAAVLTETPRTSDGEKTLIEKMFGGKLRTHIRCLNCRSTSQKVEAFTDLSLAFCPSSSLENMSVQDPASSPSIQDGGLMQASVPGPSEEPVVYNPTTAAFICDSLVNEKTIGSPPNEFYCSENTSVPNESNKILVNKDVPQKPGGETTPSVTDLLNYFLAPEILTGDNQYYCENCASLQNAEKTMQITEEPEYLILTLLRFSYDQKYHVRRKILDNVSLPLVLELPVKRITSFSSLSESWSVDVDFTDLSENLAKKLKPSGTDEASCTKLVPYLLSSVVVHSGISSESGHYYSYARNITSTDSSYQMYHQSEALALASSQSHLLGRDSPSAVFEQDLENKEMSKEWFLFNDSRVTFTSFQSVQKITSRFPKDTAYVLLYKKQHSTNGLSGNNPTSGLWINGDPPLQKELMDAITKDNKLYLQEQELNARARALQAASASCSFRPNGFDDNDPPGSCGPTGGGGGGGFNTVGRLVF
How it was run: as §1

[4] = target: T3, USP39 (UniProt Q53GS9)
T3 sequence (whole entry): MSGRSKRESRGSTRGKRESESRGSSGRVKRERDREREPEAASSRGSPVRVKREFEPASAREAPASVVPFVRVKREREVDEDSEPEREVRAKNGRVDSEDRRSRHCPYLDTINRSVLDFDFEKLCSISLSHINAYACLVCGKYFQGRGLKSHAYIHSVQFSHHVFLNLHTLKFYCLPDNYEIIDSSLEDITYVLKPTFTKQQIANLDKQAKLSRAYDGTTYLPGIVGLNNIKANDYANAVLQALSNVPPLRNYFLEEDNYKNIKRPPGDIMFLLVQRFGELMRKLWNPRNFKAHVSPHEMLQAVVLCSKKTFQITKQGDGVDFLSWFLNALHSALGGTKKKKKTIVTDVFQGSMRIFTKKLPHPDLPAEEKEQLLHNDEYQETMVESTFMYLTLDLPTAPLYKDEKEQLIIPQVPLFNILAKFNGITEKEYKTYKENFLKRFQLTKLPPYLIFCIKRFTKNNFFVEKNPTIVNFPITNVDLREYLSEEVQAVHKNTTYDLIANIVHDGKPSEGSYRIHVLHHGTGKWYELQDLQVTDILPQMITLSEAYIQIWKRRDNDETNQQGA
How it was run: as §1

[5] = target: T4, USP4 (UniProt Q13107)
T4 sequence (whole entry): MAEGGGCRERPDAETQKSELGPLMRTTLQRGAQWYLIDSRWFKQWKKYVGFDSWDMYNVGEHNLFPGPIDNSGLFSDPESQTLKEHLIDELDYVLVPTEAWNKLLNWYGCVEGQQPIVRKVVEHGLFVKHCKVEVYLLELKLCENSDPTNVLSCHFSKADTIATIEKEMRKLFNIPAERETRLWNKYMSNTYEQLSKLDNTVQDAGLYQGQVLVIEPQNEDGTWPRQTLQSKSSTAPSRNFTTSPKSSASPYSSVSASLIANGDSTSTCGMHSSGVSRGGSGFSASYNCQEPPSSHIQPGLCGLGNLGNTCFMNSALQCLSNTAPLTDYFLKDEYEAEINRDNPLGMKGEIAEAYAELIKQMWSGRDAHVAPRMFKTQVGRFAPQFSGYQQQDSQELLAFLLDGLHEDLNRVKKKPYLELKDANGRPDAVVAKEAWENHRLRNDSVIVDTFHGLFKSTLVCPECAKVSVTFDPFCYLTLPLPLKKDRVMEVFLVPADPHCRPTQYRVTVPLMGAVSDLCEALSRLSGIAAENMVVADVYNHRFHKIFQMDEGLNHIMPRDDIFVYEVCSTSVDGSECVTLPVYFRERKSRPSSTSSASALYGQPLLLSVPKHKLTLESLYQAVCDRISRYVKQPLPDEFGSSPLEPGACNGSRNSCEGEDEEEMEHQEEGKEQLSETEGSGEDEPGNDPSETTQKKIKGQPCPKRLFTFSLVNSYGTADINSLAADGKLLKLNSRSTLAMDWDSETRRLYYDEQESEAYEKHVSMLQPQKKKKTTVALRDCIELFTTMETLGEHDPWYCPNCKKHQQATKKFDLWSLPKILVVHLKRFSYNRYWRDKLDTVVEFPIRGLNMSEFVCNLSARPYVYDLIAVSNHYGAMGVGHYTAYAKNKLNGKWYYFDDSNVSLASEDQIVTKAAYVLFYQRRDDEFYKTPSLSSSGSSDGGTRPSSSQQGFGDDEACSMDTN
How it was run: as §1

Measured: log2 ratio of Biotin-Ahx-Ub-VS probe labelling

Cc1ccc(CN(C)C(=O)CCl)o1
inactive: [1] -0.0329 | [2] 0.0474 | [3] -0.0916 | [4] 0.287 | [5] 0.0471
